Results from PubChem BioAssay (NCATS).
Results filed as inconclusive are left out. Active and inactive are the calls of the source. Calls come from the whole dose curve; as a rule, active = well fitted inhibition curve with a large enough effect; inconclusive = small, poorly fitted or top-dose-only effect; inactive = flat fitted curve, though single readings scatter. Positions of bridges follow the written chain, without caps; N, C: chain ends. Non-standard residues stand in square brackets, D forms with d. Residues, ends and D or L forms follow the SMILES beside them. ξ: configuration not given here. *: point of attachment. Octanoyl(6-Me) = CCC(C)CCCCC(=O)*; ξThr(3R) = C[C@@H](O)C(N)C(=O)O; dDab = NCC[C@@H](N)C(=O)O; Dab = NCC[C@H](N)C(=O)O

Assays:
CRL-7250 = normal cell line; test: Cytotoxic Profiling of Annotated Libraries Using Quantitative High-Throughput Screening (AID 1296008); settings: Five cell lines viability, CellTiter-Glo ATP luminescence, 48-72 h; max response: hits give low values; for max response: % is set by controls: 0 for no effect and ±100 for the full control effect
Outline: (§1)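 Cytotoxicity was measured as CellTiter-Glo ATP luminescence, read after 10 min at room temperature. Compound treatment of the cells lasted 48 or 72 hr at 37 degrees Celsius in a qHTS format.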

HEK293 = test: as above; settings: Five cell lines viability, CellTiter-Glo ATP luminescence, 48-72 h; max response: hits give low values
Outline: as §1

HaCat [1] = test: as above; settings: Five cell lines viability, CellTiter-Glo ATP luminescence, 48-72 h; max response: hits give low values
Outline: as §1

KB-3-1 = test: as above; settings: Five cell lines viability, CellTiter-Glo ATP luminescence, 48-72 h; max response: hits give low values
Outline: as §1

NIH3T3 = test: as above; settings: Five cell lines viability, CellTiter-Glo ATP luminescence, 48-72 h; max response: hits give low values
Outline: as §1

HACAT [2] = test: qHTS assay to identify novel small-molecules to repurpose for Merkel cell carcinoma treatment (AID 1296009); settings: MCC and control cell lines, CellTiter-Glo viability, 72 h; at 44.8 µM (top of the series) unless noted
Outline: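 Cell viability, measured as CellTiter-Glo luminescence, was normalized between DMSO and no-cell wells. The cells had been exposed to 8- or 11-point compound dilutions for 72 hr at 37 degree celsius.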

Measured: max response
Note: nearly all actives have a fitted effect of over 60% in size.

c1coc(CNc2ncnc3nc[nH]c23)c1
inactive: CRL-7250 | HEK293 | HaCat [1] | KB-3-1 -3.01% | NIH3T3 0.142% | HACAT [2]

CCC(C)CCCCC(=O)N[C@@H](CCN)C(=O)NC(C(=O)N[C@H](CCN)C(=O)N[C@@H]1CCNC(=O)C([C@@H](C)O)NC(=O)[C@@H](CCN)NC(=O)[C@@H](CCN)NC(=O)[C@@H](CC(C)C)NC(=O)[C@H](Cc2ccccc2)NC(=O)[C@H](CCN)NC1=O)[C@@H](C)O (stereo partly drawn) ({Octanoyl(6-Me)}-[Dab][ξThr(3R)][dDab][dDab][Dab]F[dL][dDab][dDab][ξThr(3R)]; lactam 4-C)
inactive: CRL-7250 | HEK293 | HaCat [1] 0.455% | KB-3-1 0.786% | NIH3T3

CC1(C)[C@H](O[C@H]2O[C@H](C(=O)O)[C@@H](O)[C@H](O)[C@H]2O[C@@H]2O[C@H](C(=O)O)[C@@H](O)[C@H](O)[C@H]2O)CC[C@@]2(C)[C@H]1CC[C@]1(C)[C@H]2C(=O)C=C2[C@H]3C[C@@](C)(C(=O)O)CC[C@]3(C)CC[C@]21C
inactive: CRL-7250 -14.3% | HEK293 0.699% | HaCat [1] | KB-3-1 | NIH3T3 | HACAT [2]

C[C@]12C=CC(=O)N[C@@H]1CC[C@H]1[C@H]3CC[C@@H](C(=O)Nc4cc(C(F)(F)F)ccc4C(F)(F)F)[C@@]3(C)CC[C@@H]12
inactive: CRL-7250 -6.18% | HEK293 -11% | HaCat [1] | KB-3-1 -3.32% | NIH3T3 | HACAT [2]

Nc1cccc2c1C(=O)N(C1CCC(=O)NC1=O)C2=O (centres undefined)
inactive: CRL-7250 1.13% | HEK293 -10.8% | HaCat [1] | KB-3-1 -7.31% | NIH3T3 -1.24% | HACAT [2]
